± gives the standard deviation.

The assay relates to OVCAR-3-derived ovarian cancer stem-like cells (spheroids). Description: cell growth relative to untreated control; higher = more growth (less inhibition). The conditions noted are these: 2.29 µM; 96 h. The method, boiled down:
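OVCAR-3 spheroid-derived stem-like cells were trypsin-dissociated, seeded at 50,000 cells/mL in stem cell medium in ultra-low attachment 96-well plates and preincubated 24 h. Compounds were then added at 2.29 uM for 96 h at 37°C, 5% CO2, in 4 replicate wells. Viability was read as TOX8 resazurin fluorescence (ex 560/em 590 nm) after 4 h. Percent growth was calculated relative to untreated wells after blank subtraction and Grubbs outlier removal.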
In the case of `Cc1cc2c(cc1C)[n+](=O)c(C(=O)/C=C/c1ccccc1[N+](=O)[O-])c(C)n2[O-]`, the cell growth is 123 ± 66%.
As for `COC1CC(C)C(OC)c2cc(O)cc(c2O)NC(=O)/C(C)=C/C=C\C(C)C(OC(N)=O)/C(C)=C/C(C)C1OC` (stereo not given), the figure is 29 ± 4.8%; as for `CC(=O)/C(C)=N/NC(=O)c1ccccc1O`, 98.3 ± 20%; as for `Nc1nc(N)c2ncn(-c3ccccc3)c2n1`, 162 ± 19%.
In the case of `COc1cc2cc3c4cc(OC)c(OC)cc4cc[n+]3c(C)c2cc1OC.O=C(O)CS(=O)(=O)[O-]` it was 53.7 ± 9.7%; in that of `Cc1nc(-c2cccnc2)sc1C(=O)/C=C/c1ccc(Cl)cc1Cl`, 114 ± 34%; in that of `C=C1C(=O)OCC2C(C(=O)O)=CC3C(C)C(C)=CC123` (stereo not given), 76.4 ± 10%.
In the case of `O=[N+]([O-])c1cc(C(F)(F)F)cc([N+](=O)[O-])c1CCl` it was 38.4 ± 11%; in that of `CN(C)c1cccc(F)c1C(=O)NC(=O)Nc1ccc(Cl)cc1`, 102 ± 28%; in that of `O=C(O)c1ccc(Nc2c3ccccc3nc3ccccc23)cc1`, 98 ± 12%.
`CN(C)c1ccc(/C=C2/C=Cc3ccccc32)cc1`: the cell growth came to 101 ± 8.1%.
For `COC(C(=O)C(O)C(C)O)C1Cc2cc3cc(OC4CC(OC5CC(O)C(O)C(C)O5)C(O)C(C)O4)c(C)c(O)c3c(O)c2C(=O)C1OC1CC(OC2CC(OC3CC(O)C(OC)C(C)O3)C(O)C(C)O2)C(O)C(C)O1` (stereo not given), the cell growth amounted to 54.3 ± 53%.
`C=CC(=O)N1C/C(=C\c2ccccc2)C(=O)/C(=C/c2ccccc2)C1` came in with a cell growth of 43.2 ± 6.1%.
As for `N#CCCN(c1ccc(C=O)cc1)S(=O)(=O)c1ccccc1`, the figure is 116 ± 22%; as for `C=C1C(=O)OC2CC1C(OC(C)=O)C/C(C)=C/CC/C(C)=C\CCC2(C)O` (stereo not given), 48.5 ± 5.5%.

The record behind these values is the supplement of paper PMC3484114.
